Calls of active or inactive are those of the source. How the source made its calls: active means hit-call score of the fitted dose curve at least 0.9, where 1 is the maximum; inactive means score below 0.9.
Target: Myc proto-oncogene protein (Homo sapiens) (UniProt P01106)
Test: ATG_Myc_CIS: Attagene CIS-FACTORIAL HepG2 Assay for human Myelocytomatosis (Myc) Proto-Oncogene Transcription Factor (AID 2282990)
Conditions: HepG2, Attagene cis-reporter transcription factor activity; actives raise or lower the signal
Procedure, shortened: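 Transiently transfected HepG2 cells bearing cis-promoter reporter units for endogenous transcription factors; 24 h exposure. Reporter mRNA measured by RT-PCR, 6-FAM primer extension, HpaI cut and capillary electrophoresis; bidirectional fit relative to DMSO.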

Sequence of Myc proto-oncogene protein (Homo sapiens) (P01106 whole entry, looked up): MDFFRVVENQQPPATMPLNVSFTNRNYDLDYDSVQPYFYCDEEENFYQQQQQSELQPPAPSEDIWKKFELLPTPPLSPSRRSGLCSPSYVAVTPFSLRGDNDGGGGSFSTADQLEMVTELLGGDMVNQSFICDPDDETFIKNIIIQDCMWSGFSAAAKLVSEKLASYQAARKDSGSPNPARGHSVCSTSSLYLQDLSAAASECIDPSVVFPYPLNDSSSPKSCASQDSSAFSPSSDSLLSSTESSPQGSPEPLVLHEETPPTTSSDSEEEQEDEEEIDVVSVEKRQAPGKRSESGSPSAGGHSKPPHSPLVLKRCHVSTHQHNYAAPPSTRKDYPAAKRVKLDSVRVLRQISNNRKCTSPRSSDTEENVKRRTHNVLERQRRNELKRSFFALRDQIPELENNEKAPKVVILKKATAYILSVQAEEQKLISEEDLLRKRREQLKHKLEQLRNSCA

| SMILES | outcome | AC50 |
| --- | --- | --- |
| CCc1cnc(C2=NC(C)(C(C)C)C(=O)N2)c(C(=O)O)c1 (stereo unspecified) | inactive | – |
| CSc1nnc(C(C)(C)C)c(=O)n1N | inactive | – |
| CC(C)[C@H](C(=O)O[C@H](C#N)c1cccc(Oc2ccccc2)c1)c1ccc(Cl)cc1 | inactive | – |
| S=C1NCCN1 | inactive | – |
| O=c1ccc(=O)[nH][nH]1 | inactive | – |
| COP(=O)(NC(C)=O)SC (stereo unspecified) | inactive | – |
| CCOP(=S)(OCC)Oc1cc(C)nc(C(C)C)n1 | inactive | – |
| CCOC(=O)CC(SP(=O)(OC)OC)C(=O)OCC (stereo unspecified) | inactive | – |
| CC(Oc1cccc(Cl)c1)C(=O)O (stereo unspecified) | inactive | – |
| CCOP(=S)(OCC)SCCSCC | inactive | – |
| CSc1nc(NC(C)C)nc(NC(C)C)n1 | inactive | – |
| CCC(CC)Nc1c([N+](=O)[O-])cc(C)c(C)c1[N+](=O)[O-] | inactive | – |
| CON=C(C(=O)OC)c1ccccc1CON=C(C)c1cccc(C(F)(F)F)c1 | inactive | – |
| CNC(=O)Oc1cccc2c1OC(C)(C)O2 | inactive | – |
| CN(C)NC(=O)CCC(=O)O | inactive | – |
| Cc1cc(C2CC2)nc(Nc2ccccc2)n1 | inactive | – |
| C#CC(C)(C)NC(=O)c1cc(Cl)cc(Cl)c1 | inactive | – |
| CC(=NC#N)N(C)Cc1ccc(Cl)nc1 | inactive | – |

| SMILES | outcome | AC50 |
| --- | --- | --- |
| CCOP(=S)(OCC)Oc1ccc([N+](=O)[O-])cc1 | inactive | – |
| O=C(O)c1cc(Oc2ccc(C(F)(F)F)cc2Cl)ccc1[N+](=O)[O-] | inactive | – |
| CCCOc1nn(C(=O)NS(=O)(=O)c2ccccc2C(=O)OC)c(=O)n1C | inactive | – |
| CCOP(=O)(SC(C)CC)N1CCSC1=O (stereo unspecified) | inactive | – |
| COP(=O)(OC)SCn1c(=O)oc2cc(Cl)cnc21 | inactive | – |
| CCCSP(=O)(OCC)Oc1ccc(Br)cc1Cl (stereo unspecified) | inactive | – |
| CCc1cccc(CC)c1N(COC)C(=O)CCl | – | 2680 nM (active) |
| FC(F)C(F)(F)OCC(Cn1cncn1)c1ccc(Cl)cc1Cl (stereo unspecified) | inactive | – |
| C[Si](Cn1cncn1)(c1ccc(F)cc1)c1ccc(F)cc1 | inactive | – |
| CNc1cnn(-c2cccc(C(F)(F)F)c2)c(=O)c1Cl | inactive | – |
| CN(C)C(=O)Nc1cccc(C(F)(F)F)c1 | inactive | – |
| CC(C)N(C(=O)SCC(Cl)=C(Cl)Cl)C(C)C | inactive | – |
| CCNc1nc(Cl)nc(NC(C)(C)C#N)n1 | inactive | – |
| CC[C@H](C)[C@H]1O[C@]2(C=C[C@@H]1C)C[C@@H]1C[C@@H](C/C=C(\C)[C@@H](O[C@H]3C[C@H](OC)[C@@H](O[C@H]4C[C@H](OC)[C@@H](NC)[C@H](C)O4)[C@H](C)O3)[C@@H](C)/C=C/C=C3\CO[C@@H]4[C@H](O)C(C)=C[C@@H](C(=O)O1)[C@]34O)O2 | inactive | – |
| C[N+]1(C)CCCCC1 | inactive | – |
| CCOP(=O)(OCC)Oc1cc(C)nc(C(C)C)n1 | inactive | – |
| CCCCOC(=O)c1ccccc1C(=O)O | inactive | – |
| CC(C1CC1)C(O)(Cn1cncn1)c1ccc(Cl)cc1 (stereo unspecified) | inactive | – |

Source: PubChem BioAssay (EPA / NIEHS)
